# KinaseGlo FLuc: counter-screen: inhibitors of Kinase-Glo firefly luciferase; Kinase-Glo luciferase, ATP luminescence, 8 min; 200,000 tested, 0.28% active; Potency, µM (series often up to 38.3 µM), for the others: at the top dose activity change, negative = inhibition, hits mostly inhibitors; Q27757; also: nearly all actives have a fitted effect of over 60% in size
#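 Kinase-Glo luciferase light output from ATP and luciferin was measured with 10 uM ATP, within the enzyme's linear range. Buffer: 50 mM imidazole pH 7.2, 50 mM KCl, 7 mM MgCl2, 0.01% Tween 20, 0.05% BSA; luminescence read after 8 min at ambient temperature.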
# RORg inh: ROR gamma (mouse) transcription inhibition. P51450. AID 2551. Drosophila S2 Gal4-RORgamma UAS-luciferase reporter, 20 h. 310,000 tested, 5.4% active. Potency, µM (top dose mostly 53.6 µM), for the others: top-dose activity change, negative = inhibition, actives largely listed as inhibitors; also: nearly all actives have a fitted effect of over 60% in size
# Target sequence (P51450 whole entry, looked up, the tested form may be a part): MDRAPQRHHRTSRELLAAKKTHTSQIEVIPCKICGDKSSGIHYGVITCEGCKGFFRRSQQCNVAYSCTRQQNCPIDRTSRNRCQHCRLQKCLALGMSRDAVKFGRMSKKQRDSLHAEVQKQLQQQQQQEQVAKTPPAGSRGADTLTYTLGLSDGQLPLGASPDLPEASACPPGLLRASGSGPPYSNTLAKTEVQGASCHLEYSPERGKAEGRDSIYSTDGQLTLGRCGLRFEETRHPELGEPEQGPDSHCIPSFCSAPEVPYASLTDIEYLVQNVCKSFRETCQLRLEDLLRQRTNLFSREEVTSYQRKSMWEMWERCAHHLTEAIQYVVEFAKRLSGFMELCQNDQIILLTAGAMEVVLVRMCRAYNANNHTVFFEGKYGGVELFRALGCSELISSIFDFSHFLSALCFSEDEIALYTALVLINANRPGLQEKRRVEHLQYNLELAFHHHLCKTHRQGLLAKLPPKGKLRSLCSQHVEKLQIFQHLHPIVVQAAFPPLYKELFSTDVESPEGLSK
#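 Drosophila S2 cells stably expressing Gal4-DBD/mouse RORγ fusion under metallothionein promoter plus UAS-luciferase; compound 1 h, then 700 uM CuSO4 induction for 20 h at ambient temperature; inhibition read as reduced luminescence.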
# VP16 counter: counter-screen for ROR gamma inhibitors: Gal4-VP16 reporter; Drosophila S2 Gal4-VP16 UAS-luciferase, luminescence, 20 h; Potency, µM (top dose mostly 53.6 µM), for the others: at the top dose activity, negative = inhibition, actives largely listed as inhibitors; 310,000 tested, 3.5% active;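 also: Gal4-VP16 expression switched on by copper sulfate through the metallothionein promoter; nearly all actives have a fitted effect of over 50% in size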
# An asterisk follows results filed as active; ? = inconclusive; nt = no result given; [ ] = remark or other dose. The list is not random: actives were taken first. Their share in the collection is about 6.2%. Calls follow the shape of the dose curve; as a rule, active = well fitted curve in the direction sought with a large enough effect; inconclusive = small, poorly fitted or top-dose-only effect, or another doubt; inactive = no such curve, though single readings can be large; an effect the other way counts as inactive or inconclusive. % is scaled to controls: 0 for no effect and ±100 for the full control effect; potency is read from the fitted curve at half-maximal effect.
SMILES,KinaseGlo FLuc,RORg inh,VP16 counter
O=C(Nc1ccc(NC(=O)c2ccccc2F)cn1)c1ccco1,nt,14.1µM*,12.6µM*
NC(=S)NC(=O)/C=C/c1ccccc1,-5.0%,7.94µM*,?
O=C(N/N=C/c1c[nH]c2ccccc12)C1COc2ccccc2O1 (stereo unspecified),2.5%,-37.3%,-20.4%
O=C1c2ccccc2C(=O)c2[nH]cnc21,nt,11.2µM*,?
CCSc1nc(NCCN(C)C)c2c3c(sc2n1)COC(C)(CC)C3 (stereo unspecified),nt,5.0%,0.7%
O=c1c2ccccc2ncn1-c1ccccc1C(F)(F)F,1.7%,-0.6%,18.1%
CN(C)S(=O)(=O)c1ccc(C(=O)Nc2nnc(-c3cccs3)o2)cc1,3.0%,0.631µM*,1.26µM*
Cc1ccc(C(=O)NC(=S)Nc2ccccc2C(F)(F)F)c(C)c1,2.0%,2.7%,-10.7%
COc1ccc(S(=O)(=O)N2CCCCC2)cc1NC(=S)Nc1ccccc1,1.8%,-15.9%,-0.3%
c1ccc2[nH]ccc2c1,nt,9.0%,-1.8%
CCC(=O)c1ccc(OCC(=O)O)cc1,10.6%,-2.5%[10 µM],0.9%
O=C(NC(=S)Nc1c(Cl)ccc2nsnc12)c1ccccc1F,nt,1.41µM*,-11.5%
S=c1[nH]nc(C2CCCCC2)n1/N=C/c1ccccc1Cl,nt,11.2µM*,?
COc1ccc(O[C@H]2C=C[C@@H](c3ccccc3)O[C@H]2COC(=O)CC/C(C)=N\O[C@@H](C)CN2CCCc3nc(C)c(C)cc32)cc1,nt,-10.9%[10 µM],3.1%[10 µM]
Cc1ccc(NC(=O)CCC(=O)N/N=C/c2cc([N+](=O)[O-])ccc2O)cc1,-0.6%,12.6µM*,14.1µM*
COc1cc(C(=O)NNC(=S)Nc2ccc(S(N)(=O)=O)cc2)cc(OC)c1OC,-1.5%,-17.7%,-2.8%
COc1ccc(OC)c(NC(=S)N2c3ccccc3CC2C)c1 (stereo unspecified),nt,36.3%,-0.5%
N/C(Cc1ccc([N+](=O)[O-])cc1)=N\OC(=O)CC1CCCCC1,-1.1%,12.6µM*,12.6µM*
CCOc1ccc(-n2c(C)cc(/C=N/NC(=O)C(N)=O)c2C)cc1,1.1%,22.7%,-9.1%
CC(=O)Oc1c(C)cc(Cl)cc1C(=O)Nc1ccc([N+](=O)[O-])cc1Cl,-3.0%,1µM*,1µM*
Cc1ccc(-n2ncc3c(=O)n(-c4ccc(C)c(C)c4)c(C)nc32)cc1,2.6%,1.3%,?
CCOc1c(Br)cc(/C=N\NC(=O)c2ccccc2)cc1OC,0.1%,-71.2%,?
CCN1CCN(Cc2c(C(=O)N/N=C(\C)c3ccc(Cl)cc3)nnn2-c2nonc2N)CC1,nt,9.1%,-10.5%
COc1ccccc1-c1cc(C(=O)N2CCOCC2)no1,nt,-21.9%,1.5%
COc1ccc(NC(=O)c2ccco2)c(NC(=O)c2ccc([N+](=O)[O-])cc2)c1,nt,-25.0%,-3.4%
SMILES,KinaseGlo FLuc,RORg inh,VP16 counter
CCOC(=O)CNC(=O)Cc1ccc(OC)cc1,nt,43.8%,2.2%
COC(=O)C1=C[C@@H](C(=O)OC)[C@@H]2C3=C(C(=O)[C@@]2(CC(C)C)NC(=O)c2ccccc2)[C@H](C)n2c(=O)n(-c4ccccc4)c(=O)n2[C@@H]3C1,nt,-5.1%,7.2%
O=C(CSc1nnc(-c2cccnc2)n1-c1ccccc1)Nc1ccccc1,-0.1%,-14.5%,12.7%
Cc1ccc(/C=N/N2CCCCC2)o1,-8.7%,-33.9%,2.8%
O=C1CC(N2CCSCC2)C(=O)N1c1ccccc1 (stereo unspecified),-2.3%,14.3%,5.7%
O=C(CSc1ccc(Cl)cc1)NC(=O)NCc1ccco1,1.5%,?,0.7%
COC(=O)NC/C=C\c1nc(CCCO)co1,nt,7.0%[10 µM],-10.1%[10 µM]
COc1ccc(C(=O)CCS(=O)(=O)c2ccc(F)cc2)cc1OC,nt,-5.2%,-10.8%
COc1ccc(C2/C=C\CN(CC(C)C)C(C)C(=O)N2Cc2ccc(F)cc2)cc1 (stereo unspecified),nt,50.8%,-12.6%
Cc1ccc(OCc2cc(C(=O)NC3CCCCC3)no2)cn1,nt,-13.9%,?
COc1cc(/C=N/NC(=O)c2cnccn2)cc(OC)c1OC,2.7%,-0.5%,0.3%
COCCNC(=S)NN(c1ccccc1)c1ccccc1,1.0%,7.94µM*,?
COC(=O)N[C@@H](CCc1ccccc1)[C@]1(C(C)=O)CCCC1=O,-3.0%,?,-5.4%
O=C(N/N=C/c1ccccn1)c1cc(-c2ccc(Br)s2)[nH]n1,nt,17.8µM*,-28.4%
C=CCNC(=S)Nc1ccc(Cl)cc1F,-1.2%,14.1µM*,-10.2%
Cc1cc(NC(=O)c2ccc(N(C)S(=O)(=O)c3ccccc3)cc2)no1,1.5%,12.6%,-7.3%
Cc1ccccc1C(=O)c1c[nH]c(C(=O)NCCc2ccccn2)c1,-1.2%,28.8%,-4.2%
COc1ccc(OCc2cccc(C(=O)O)c2)cc1,?,1.78µM*,?
Cn1c(=O)c2c(nc(CN3CCc4ccccc4C3)n2CCCO)n(C)c1=O,0.9%,11.2%,-0.7%
S=C(NCc1ccncc1)Nc1cccc(Cl)c1,-1.3%,15.0%,0.0%
COc1ccc2c(c1)O[C@@H](c1ccc3c(c1)OCO3)[C@H](OC(=O)NS(=O)(=O)c1ccc(F)cc1)C2=O,-2.2%,4.8%,9.5%
C#CCOc1c(Cl)cc(/C=N/NC(N)=S)cc1OCC,-0.3%,14.1µM*,?
COc1ccccc1C(=O)Nc1cc(Cl)ccc1-n1cncn1,nt,11.2µM*,-15.3%
CC(Nc1ncnc2sccc12)c1ccccc1 (stereo unspecified),nt,?,1.41µM*
Cc1ccc(NC(=O)CC2SC(=O)NC2=O)cc1 (stereo unspecified),-1.1%,5.01µM*,4.47µM*
SMILES,KinaseGlo FLuc,RORg inh,VP16 counter
CC(C)c1ccccc1NC(=O)CC1(CC(=O)O)CCCC1,nt,10.7%,-9.7%
CC1CC(C)CN(S(=O)(=O)c2ccc(C(=O)Nc3nnc(-c4cccs4)o3)cc2)C1 (stereo unspecified),2.9%,0.251µM*,0.501µM*
Cc1cc(CNC(=O)c2cccnc2Cl)c2ccccc2n1,1.6%,?,-0.5%
COC(=O)c1ccc2c(=O)n(Cc3ccc(C(=O)NCCCN4CCC(C)CC4)cc3)c(=S)[nH]c2c1,0.9%,?,?
Cc1cccc(NCc2n[nH]c(=S)n2-c2ccccc2)c1,-6.4%,10µM*,-18.0%
O=[N+]([O-])c1cccc(-c2ccc(/C=N/NC(=S)NCc3ccco3)o2)c1,nt,0.447µM*,3.16µM*
Cc1cc(Br)c2c(c1)/C(=C/C(=O)c1cccs1)C(=O)N2,1.4%,11.2µM*,17.8µM*
CCN(CC)c1ccc(-c2nnc(SCC(=O)Nc3ccccc3C#N)n2-c2ccccc2)cc1,-2.2%,17.8µM*,-25.3%
COc1ccc(Cc2n[nH]c(=S)n2C)cc1Br,4.1%,38.1%,-7.4%
CC(NC(=O)CCC1COc2ccccc2O1)c1ccccc1 (stereo unspecified),-3.6%,?,-4.1%
COc1ccc(O)c(-c2cc(-c3cccc(Br)c3)n[nH]2)c1,-5.0%,?,?
O=C(N/N=C/c1ccccn1)c1ccc(NC(=O)c2ccccc2Cl)cc1,nt,-19.3%,1.7%
COc1ccc(-c2nc(CN3CCN(Cc4cccc(F)c4)CC3)c(C)o2)cc1,nt,?,-28.1%
O=C(NC(=S)NC1CCCc2ccccc21)c1ccc(F)cc1 (stereo unspecified),nt,8.91µM*,15.8µM*
COc1cccc(C(=O)N2CCCC(Nc3ccc(C)c(C)c3)C2)c1 (stereo unspecified),nt,26.7%,-10.6%
OCCN1CCN(c2cc(C(F)(F)F)nc3ccccc23)CC1,nt,32.2%,0.7%
Cc1cc(-n2c(SCC(=O)Nc3ccc(F)c(F)c3)nc3n[nH]c(C)c3c2=N)ccc1Cl,nt,-44.0%,?
Cc1ccc(/C=C/C(=O)NC(=S)N2CCN(c3ccc(F)cc3)CC2)cc1,nt,?,-7.9%
Cc1cc(C)c(C)c(/C=C(/C#N)C(N)=S)c1C,-4.4%,6.31µM*,15.8µM*

# Assay outcomes deposited in PubChem BioAssay by National Center for Advancing Translational Sciences (NCATS).
